Whole data set: some 68,000 sequences, median “fluorescence intensity (a.u.)” near 9,100, cut for the highest 2% near 16,000. The sample holds the highest values, similar sequences and a random draw of the others, so the mix is not that of the screen.

The source of these data is PMC7819943, “Rice protein-binding microarrays: a tool to detect cis-acting elements near promoter regions in rice”.

Chain of OsWRKY34 (Q0JBA9 entry or part of it): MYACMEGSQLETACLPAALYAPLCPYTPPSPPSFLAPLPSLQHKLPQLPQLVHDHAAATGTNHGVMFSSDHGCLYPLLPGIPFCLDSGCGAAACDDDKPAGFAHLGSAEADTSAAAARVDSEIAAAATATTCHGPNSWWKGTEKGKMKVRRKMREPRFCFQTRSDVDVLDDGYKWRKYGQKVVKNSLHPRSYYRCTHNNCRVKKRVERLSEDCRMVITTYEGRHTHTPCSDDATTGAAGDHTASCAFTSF

The test addresses OsWRKY34 (Oryza sativa, UniProt Q0JBA9 1-250). Description: protein-binding microarray (RPBM); PBS, 2% BSA, 51.3 ng/ul salmon testes DNA, 50 uM zinc acetate, 200 nM TF, 25 C, 1 h; high values mean tight binding. The conditions noted are these: protein: recombinant; tags: N-terminal polyhistidine and DsRed monomer fusion (pET32a); label: CyDye5-dUTP incorporated in the synthesized complementary strand; 3' TTTTT single-stranded linker to array surface; dsDNA, one strand shown. Summed up:
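Ni–NTA purification followed expression in E. coli BL21-CodonPlus of transcription factors fused N-terminally to a polyhistidine tag and DsRed. At 200 nM in PBS with 2% BSA, salmon testes DNA and 50 µM zinc acetate, the protein was incubated for 1 h at 25 °C with a custom Agilent array that had been primer-extended with Cy5-dUTP and blocked with 2% BSA. After washing, the array was read on an Axon 4000B scanner. The binding signal is per-feature fluorescence intensity in arbitrary units.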
“ATTATCCTCTTGTTTTTCAACTGGAATGAACCACCAACAACGGAGTCACCTAGTGCAG”: the binding signal was 9790 fluorescence intensity (a.u.).

As to “TGTGGGTTGGAGGGAGGAGGGGATTGAAGGGTTGTTAATTCGGAGTCACCTAGTGCAG”, the binding signal was 14900 fluorescence intensity (a.u.).

Consider “CCCACCAGGCCACCAAACTCTCTCGGGCCGAAACGGTCAACGGAGTCACCTAGTGCAG”, for which the binding signal is 8380 fluorescence intensity (a.u.).

As for “GTTGACTTTTTGACAAACGTTTGACTTTTCGTCTTATTCACGGAGTCACCTAGTGCAG”, the binding signal is 17400 fluorescence intensity (a.u.).

As for “CGTCGATGCCAATACAATAACCATCATCATCATCATCATTCGGAGTCACCTAGTGCAG”, the binding signal was 8210 fluorescence intensity (a.u.).

As to “CCTTTTGTCAGTCTAGCCAAAGATCTAGGATCTTCAACACCGGAGTCACCTAGTGCAG”, the binding signal was 8100 fluorescence intensity (a.u.).

“TCTTCTTTTGTTGTCTTCTGCTATCCAATCTCTTGTCAAACGGAGTCACCTAGTGCAG”: the binding signal was 10500 fluorescence intensity (a.u.).

For the sequence “CTCCCTCTATCAAAAAAATGTTTGACGCCGTTGACTTTTTCGGAGTCACCTAGTGCAG”, the binding signal is 25600 fluorescence intensity (a.u.).

In the case of “CGCTTACAGTCCACTCTCCACTGCGCCCGCATGAGTCATGCGGAGTCACCTAGTGCAG”, the binding signal is 8880 fluorescence intensity (a.u.).

Take “GGGTTTTCCACGTTAAATCTCGTGTCTTCTGTGTTTGATCCGGAGTCACCTAGTGCAG”: the binding signal is 12000 fluorescence intensity (a.u.).

Regarding “GAGGGATGTCTTATATCTAGTTTTGTGGTTGGAGGATGATCGGAGTCACCTAGTGCAG”, the binding signal was 8770 fluorescence intensity (a.u.).

Regarding “CGTGGAGAGGATTTGAGTGCCTTTTTTGGAGTTTGAGGGGCGGAGTCACCTAGTGCAG”, the binding signal is 9570 fluorescence intensity (a.u.).

Consider “GGCTATCGGTGGGTGGGTGGGGTGTACTACTCCCCTATAACGGAGTCACCTAGTGCAG”, for which the binding signal was 22200 fluorescence intensity (a.u.).

Turning to “CAATGGCTTACGACGAGACGACTCACCTTTGAATTCCACGCGGAGTCACCTAGTGCAG”, the binding signal was 9460 fluorescence intensity (a.u.).

In the case of “TTATGCGTGACTTGTCTTTTTAATTTTTTAATAATTTTTTCGGAGTCACCTAGTGCAG”, the binding signal was 9370 fluorescence intensity (a.u.).

Take “GCCATTCTATAGGAGGTGGTGGGGAGGGTTTCGTGCTCCTCGGAGTCACCTAGTGCAG”: the binding signal is 10800 fluorescence intensity (a.u.).

Regarding “TGGGTTTGTGGGTTATGTTTCGGTGCGTGCCGATAGTATACGGAGTCACCTAGTGCAG”, the binding signal was 14300 fluorescence intensity (a.u.).

As for “TAACAGTATCATTTGATAGCACAATATAAGGTGTTTTGCTCGGAGTCACCTAGTGCAG”, the binding signal was 28800 fluorescence intensity (a.u.).

In the case of “ACTCGTTGACCAAAGGGAGTGGAGTTTGAAAGGGTGGGAGCGGAGTCACCTAGTGCAG”, the binding signal is 14600 fluorescence intensity (a.u.).

Take “TGTCGTCCTTCAGGCCAACTTTGTCTTCCTTTGTTTCGACCGGAGTCACCTAGTGCAG”: the binding signal was 16400 fluorescence intensity (a.u.).

Take “ACCAGCTTTCTTTCTCGTGCTTTCCTCTTCTTCTTTTTTTCGGAGTCACCTAGTGCAG”: the binding signal was 10900 fluorescence intensity (a.u.).

Consider “AAGCTCCGATCCACAGCGCACCTCGAGCCCTACCTCCGATCGGAGTCACCTAGTGCAG”, for which the binding signal is 8940 fluorescence intensity (a.u.).

Turning to “TTTAAATGTATCATGTCATTGACTTTTTTATAATATTTGACGGAGTCACCTAGTGCAG”, the binding signal is 8120 fluorescence intensity (a.u.).

Consider “TTGGTGAGAACAGCCTTATCTCTATCGCTTTACTCTCTCTCGGAGTCACCTAGTGCAG”, for which the binding signal was 8150 fluorescence intensity (a.u.).

Consider “AATAAAGTTGGGTGGTTGGGGCGCGCGATAGGAGTAAATCCGGAGTCACCTAGTGCAG”, for which the binding signal was 17400 fluorescence intensity (a.u.).

Consider “CGCGCTCTGCATGTCGGTCCGTCAACTTGATCGCGATTCTCGGAGTCACCTAGTGCAG”, for which the binding signal is 8590 fluorescence intensity (a.u.).

Regarding “GTTCCTTTCAGAAACTGGCATTCGAGTTTTGAGTTTCTCGCGGAGTCACCTAGTGCAG”, the binding signal is 8720 fluorescence intensity (a.u.).

Consider “CCGTATTTTAATGCACGACACCTTTGACTTTTTGATAAACCGGAGTCACCTAGTGCAG”, for which the binding signal is 9990 fluorescence intensity (a.u.).

With “CACATCAAATTTATTTTCTCCCAAAATGAGGCGCGCAACACGGAGTCACCTAGTGCAG”, the binding signal was 8670 fluorescence intensity (a.u.).

For the sequence “TAGTCTTTTCCATGTCATGTGATCATGTGTGGAGTTGATTCGGAGTCACCTAGTGCAG”, the binding signal is 8550 fluorescence intensity (a.u.).

“TTTATACTCCTTCTGTTTCATATTATTTTTTTCTACTAGTCGGAGTCACCTAGTGCAG”: the binding signal was 8860 fluorescence intensity (a.u.).

Take “CTCTCATGTATATACATTAATTATGTTTTTGTCCCCATTTCGGAGTCACCTAGTGCAG”: the binding signal was 9950 fluorescence intensity (a.u.).

Consider “GAGAGCTTTGCGGCGGGCATGCGGGTGGGGATTCACCGCGCGGAGTCACCTAGTGCAG”, for which the binding signal was 10600 fluorescence intensity (a.u.).

Take “CCATCACTAGAGCCTTTTGCCTTTGCTTGCACAATTACATCGGAGTCACCTAGTGCAG”: the binding signal is 8850 fluorescence intensity (a.u.).

For the sequence “ATGACGCCGTTGACTTTTTAACAAACGTTTGACCATTCGTCGGAGTCACCTAGTGCAG”, the binding signal is 21700 fluorescence intensity (a.u.).

Turning to “TGGGTTGTGGCAGTGTCTTATAAGGCTATATTAAGTCTATCGGAGTCACCTAGTGCAG”, the binding signal was 8060 fluorescence intensity (a.u.).

Consider “TGGCATTTTTTTTTTTGGAATTGAGCACTTGTTAATGTCACGGAGTCACCTAGTGCAG”, for which the binding signal is 8110 fluorescence intensity (a.u.).

As to “TCAATCAACGGCTACTTGTATGTAATCTCCACGCATTCCACGGAGTCACCTAGTGCAG”, the binding signal was 8630 fluorescence intensity (a.u.).

“ACATTCTCTTATACCCATCACAATCATTTGCTCAATAGGGCGGAGTCACCTAGTGCAG”: the binding signal was 8620 fluorescence intensity (a.u.).

Regarding “GCAGCGCTCGTCTCTCTCTGTCTCTCCACTCTCTTCTCTCCGGAGTCACCTAGTGCAG”, the binding signal was 10100 fluorescence intensity (a.u.).

As for “TACATCCGTTTCCGTTTCGTTCTGTTCTGTTCTGTTGTTTCGGAGTCACCTAGTGCAG”, the binding signal was 29200 fluorescence intensity (a.u.).

Take “TCCTCTGGCTTTCTTTTCCCATTTCGTCTCTTGTTTGTTTCGGAGTCACCTAGTGCAG”: the binding signal is 9160 fluorescence intensity (a.u.).

Turning to “CCTGTAATACTTTTGTTAATTCGATCCTACTACATCTTTACGGAGTCACCTAGTGCAG”, the binding signal was 10400 fluorescence intensity (a.u.).

For the sequence “TTGGGTTGGGTTGGTGAGGTGGGGAGATGGTTTGGTGAGGCGGAGTCACCTAGTGCAG”, the binding signal was 17300 fluorescence intensity (a.u.).

Take “CTTCTCTCCTCTCCGCTGTGGTTTCTTGCTGGTTCTTGGACGGAGTCACCTAGTGCAG”: the binding signal is 10400 fluorescence intensity (a.u.).

Take “CCCATGTTTTTTTTTCATATTTTGCAATCTTCGGTTTAAACGGAGTCACCTAGTGCAG”: the binding signal is 8520 fluorescence intensity (a.u.).

Turning to “GTGTGGCGGACATGTGGGCCCATGATTTTTATTATTTTTCCGGAGTCACCTAGTGCAG”, the binding signal is 9790 fluorescence intensity (a.u.).

On to “AACAGGCATGGTTTCCTTCGTCGTTTCTACTAGCAGTTGCCGGAGTCACCTAGTGCAG”, for which the binding signal is 11900 fluorescence intensity (a.u.).

“TCCCCTGTTCTCGTACACAAATTCGCAGCGATCTAATAGTCGGAGTCACCTAGTGCAG”: the binding signal was 8480 fluorescence intensity (a.u.).

Consider “AGACAAACTCTGGTTTCCGTGTCCAACGTTTGACCGTTCGCGGAGTCACCTAGTGCAG”, for which the binding signal is 11300 fluorescence intensity (a.u.).

For the sequence “TTCTTGGCTTGGCTCCTCTGGTGTTCTTGTGCTCTGGGTTCGGAGTCACCTAGTGCAG”, the binding signal is 9970 fluorescence intensity (a.u.).

As to “ATTTTTTTGGGCGCGGGTTGGAGCCGGTTTGACTAAAAGGCGGAGTCACCTAGTGCAG”, the binding signal is 8310 fluorescence intensity (a.u.).

Consider “TAGCTGTTTGGTCTTGCTGGTGGTGGTGGGTGAGTGTTGGCGGAGTCACCTAGTGCAG”, for which the binding signal was 11200 fluorescence intensity (a.u.).

In the case of “CGTTTCAAAATGTTTGACACCGTTGACTTTTTAGTACATGCGGAGTCACCTAGTGCAG”, the binding signal is 35900 fluorescence intensity (a.u.).

Take “GTTTGGCCATGGTGCCGTCGTTGTCTCGTTGATGCTTAGTCGGAGTCACCTAGTGCAG”: the binding signal is 10700 fluorescence intensity (a.u.).

In the case of “GATGATGATGATTTTGGTAGGAGATATGGATCGTGTTGGTCGGAGTCACCTAGTGCAG”, the binding signal was 11300 fluorescence intensity (a.u.).

In the case of “GGCGGCGGTGATTCGGGGATGCGGCGCGGCGGGGAGGAGGCGGAGTCACCTAGTGCAG”, the binding signal was 10100 fluorescence intensity (a.u.).

Consider “TACTCCCTTCTTCCTTAGATGTTTGACACCGTTGACTTTTCGGAGTCACCTAGTGCAG”, for which the binding signal was 16900 fluorescence intensity (a.u.).

As to “TCTCCTTGATTCCCGCTTCTCACACGCATTATTTGTTTCACGGAGTCACCTAGTGCAG”, the binding signal was 18500 fluorescence intensity (a.u.).

On to “GATTCATACAATTGTATGGTGTTAACATGGCGATTTTTTGCGGAGTCACCTAGTGCAG”, for which the binding signal is 9120 fluorescence intensity (a.u.).

Take “AGGTTCACAATCTATCCGACTTTTGATTTTCTTTCAATTCCGGAGTCACCTAGTGCAG”: the binding signal was 9110 fluorescence intensity (a.u.).

As to “GATAGGGTTAGGGATGGATAGGGTTTCCTTGAGGGTAGTTCGGAGTCACCTAGTGCAG”, the binding signal was 16400 fluorescence intensity (a.u.).
